Screening results from PubChem.
The list is not random: actives were taken first. Their share in the collection is about 1.5%.
Dyrk1A ADPGlo: blocks rat Dyrk1A kinase activity; Q63470; ADP-Glo luminescence, NFATc1 peptide; inhibition, % at 12.5 µM; hit rate 0.43% among 310,000; in the data active means inhibition above about 50%
PP1 inh: counter-screen for PP5 inhibitors: inhibitors of human PP1-alpha; P62136; purified PP1alpha, OMFP fluorescence; inhibition, % at 6.7 µM; hit rate 0.9% among 320,000; AID 2235;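 active means inhibition above the mean inhibition of all tested compounds plus 3 SD, computed separately for each screening campaign, cut at about 15% in these data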
HIF act: HIF pathway transcriptional activation; hit rate 0.32% among 300,000; AID 1910; activation, % at 7.5 µM (by protocol); U2OS HRE-luciferase reporter, luminescence; normalized: DMSO 0%, desferrioxamine 100%;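 active means mean activation of at least 10% of the iron chelator positive control signal, with at least half of replicates also reaching 10%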
STK33 inh: human STK33 kinase inhibition; Q9BYT3; purified STK33, MBP phosphorylation, ADP-Glo luminescence; inhibition, % at 10 µM; hit rate 0.073% among 320,000; AID 2661;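 active means inhibition at or above 25%, using the most active replicate where run in duplicate; inactive means inhibition below 25%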
Target sequence (Q9BYT3 whole entry, looked up): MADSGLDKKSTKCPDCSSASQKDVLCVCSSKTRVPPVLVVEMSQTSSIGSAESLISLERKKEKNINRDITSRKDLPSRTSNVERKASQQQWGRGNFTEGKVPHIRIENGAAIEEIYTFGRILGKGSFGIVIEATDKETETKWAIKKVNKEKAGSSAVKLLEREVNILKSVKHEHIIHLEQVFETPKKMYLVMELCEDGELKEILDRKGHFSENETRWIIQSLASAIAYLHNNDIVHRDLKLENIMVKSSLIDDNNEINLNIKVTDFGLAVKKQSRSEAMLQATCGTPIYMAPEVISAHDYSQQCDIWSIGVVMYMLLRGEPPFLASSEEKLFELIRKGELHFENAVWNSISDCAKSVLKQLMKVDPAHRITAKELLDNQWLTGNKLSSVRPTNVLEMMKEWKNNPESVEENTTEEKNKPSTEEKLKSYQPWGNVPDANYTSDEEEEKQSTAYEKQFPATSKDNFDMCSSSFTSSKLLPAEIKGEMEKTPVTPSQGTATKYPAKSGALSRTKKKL
PP5 inh: inhibitors of human protein phosphatase 5 (PP5). P53041. purified PP5c, OMFP substrate fluorescence. inhibition, % at 6.7 µM. hit rate 0.18% among 320,000;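 active means inhibition above the campaign's mean inhibition across all tested compounds plus 3 SD, cut at about 9.5% in these data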
A number is an active result; n = inactive; x = no result shown.

SMILES	Dyrk1A ADPGlo	PP1 inh	HIF act	STK33 inh	PP5 inh
CC1=CC(=O)C(C(C)C)=C/C1=C(\c1cc(C(C)C)c(OP(=O)(O)O)cc1C)c1ccccc1C(=O)O	n	15	n	n	n
COc1ccc(C2=NS(=O)(=O)N(C)C(C(=O)NC3CCCC3)=C2)cc1OC	n	n	n	n	n
Cc1ccc(C)c(-c2nnc(NC(=O)CCS(=O)(=O)c3ccccc3)o2)c1	n	n	n	n	n
CCN(Cc1ccccc1)S(=O)(=O)c1ccc(C(=O)N(CCCN(C)C)c2nc3cc(C)cc(C)c3s2)cc1	x	16	n	n	n
C#CCOCCOCCOCCNc1nc(N2CCN(C(=O)CCCCCCCCCCNC(=O)[C@H](CCCCN)n3cc(CCO)nn3)CC2)nc(N2CCN(C(=O)CCCCCCCCCCNC(=O)[C@H](CCCCN)n3cc(CCCC(=O)O)nn3)CC2)n1	n	n	x	n	n
O=C(C[n+]1cnn(CC(=O)c2ccc(Cl)cc2Cl)c1)c1ccc([N+](=O)[O-])cc1	n	17	n	n	n
O=C(COc1cccc2ccccc12)Nc1ccc(Cl)cc1C(=O)O	n	n	15	n	n
Cc1nc(C(=O)Nc2cc(Cl)ccc2Cl)nn1-c1cc(OC(C)C)c(Cl)cc1Cl	n	n	n	n	n
CCCCn1c(N)c(N(CC(C)C)C(=O)c2cc(S(=O)(=O)N3CCOCC3)ccc2Cl)c(=O)[nH]c1=O	n	n	n	n	n
O=[N+]([O-])c1ccccc1S(=O)(=O)NCc1ccco1	n	n	n	n	n
O=S(=O)(Nc1cccc(-c2ccc3nncn3n2)c1)c1cc(F)ccc1F	n	n	n	n	n
CC(C)CC(=O)O/N=C1\C(=O)N(Cc2ccc(Cl)cc2)c2ccc([N+](=O)[O-])cc21	x	17	n	n	n
COc1ccc(-c2csc(NC(=O)CSc3nc4ccccc4c(=O)[nH]3)n2)cc1	n	17	n	n	n
COc1ccc(S(=O)(=O)Nc2cccc(SC)c2)cc1C(=O)N1CCOCC1	n	n	n	n	n
Oc1ccccc1/C=N/Nc1ncc(Br)cn1	n	n	34	n	n
CCN(Cc1ccccc1)C(c1ccc(C(F)(F)F)cc1)c1nnnn1C(C)(C)C (stereo not drawn)	n	15	n	n	n
O=C(c1ccco1)N(CCC(c1ccccc1)c1ccco1)Cc1ccco1 (stereo not drawn)	n	17	n	n	n
CC1CCc2sc(C(=O)N=Nc3c(O)[nH]c4ccccc34)cc2C1 (stereo not drawn)	x	n	n	n	n
CC1CCN(C(=O)CSc2nc3c(c(=O)n2C)SC(C)C3)CC1 (stereo not drawn)	n	n	n	n	n
Cc1ccc2sc(N(CCCN(C)C)C(=O)c3ccc(S(=O)(=O)N(C)Cc4ccccc4)cc3)nc2c1C	n	17	n	n	n
Cc1ccc(CNCc2cccnc2)cc1	n	n	n	n	n
COc1ccccc1NC(=O)c1nc(S(=O)(=O)Cc2ccccc2)ncc1Cl	n	n	634	n	n
Cn1nc(-c2ccc(Cl)cc2)nc2c(=O)n(C)c(=O)nc1-2	x	37	n	n	12
O=C(COc1ccc(Cl)cc1)NCc1nnc(SCC(=O)Nc2ccc(F)cc2F)o1	n	n	n	n	n
CCCc1sc(N/N=C/c2ccccn2)nc1-c1ccc(Br)cc1	n	n	25	n	n
SMILES	Dyrk1A ADPGlo	PP1 inh	HIF act	STK33 inh	PP5 inh
CCOc1ccc(NC(=O)C2CCN(S(=O)(=O)c3ccc4c(c3)N(C(C)=O)CCO4)CC2)cc1	n	n	25	n	n
O=C(Nc1nc(-c2ccccn2)cs1)c1cc(Cl)ccc1[N+](=O)[O-]	n	16	36	n	n
CC(=O)c1sc2nc(-c3ccco3)ccc2c1N	x	n	n	n	n
CC(NC(=O)c1ccccc1Cl)C(=O)OCc1cn2cc(Cl)ccc2n1 (stereo not drawn)	x	x	x	n	x
COc1ccc(N2CCN(C(=O)c3ccc4c(c3)NC(=O)C(CSCc3ccc(C)cc3)N4)CC2)cc1 (stereo not drawn)	x	19	n	n	n
C#CCOCCOCCOCCNc1nc(N2CCN(C(=O)CCCCCCCCCCNC(=O)[C@H](CCCCN)n3cc(C[C@@H](C)CC)nn3)CC2)nc(N2CCN(C(=O)CCCCCCCCCCNC(=O)[C@H](CCCN=C(N)N)n3cc(C[C@@H](C)CC)nn3)CC2)n1	n	67.5	x	29.2	n
CC(=NC1CC1)c1c(-c2ccccc2)[nH]n(-c2nc3ccccc3s2)c1=O	n	n	n	n	n
COc1ccc(OC)c(NC(=O)CCc2nnc3ccc(NCc4ccco4)nn23)c1	n	n	17	n	n
CNC[C@H](CC1CCCCC1)NC[C@H](Cc1ccccc1)NCCC12CC3CC(CC(C3)C1)C2	n	21	n	n	n
CCC(Sc1nc(C)cc(=O)[nH]1)C(=O)Nc1sc2c(c1C#N)CCCC2 (stereo not drawn)	n	n	23	n	n
C/C(=N\OCc1nc2ccccc2c(=O)n1/N=C/c1cc([N+](=O)[O-])ccc1O)c1ccccc1	n	n	10	n	n
Cc1ccccc1CN(C)CC(=O)Nc1ccccc1Oc1ccccc1	n	n	n	n	n
CCOC(=O)c1ccc(NC(=O)CSc2nc(=O)n(CCN3CCOCC3)c3c2CCC3)cc1	n	n	n	x	n
O=C(Nn1c(C2CCCCC2)nc2ccccc2c1=O)c1ccc([N+](=O)[O-])cc1Cl	n	17	n	n	n
COc1ccc(NC(=S)NCc2cccnc2)cc1	n	n	585	n	n
O=C(OCc1nnc(-c2ccc(Br)cc2)o1)c1cncc(Br)c1	n	n	n	n	n
COc1ccc2[nH]c(=O)c(CN(C3CCCCC3)C(c3nnnn3Cc3ccco3)C(C)C)cc2c1 (stereo not drawn)	n	20	n	n	n
Cc1c(/C=C/C(=O)c2ccc(O)cc2)cnn1C	n	n	n	29	n
CC(=O)Nc1ccc(C(=O)Nc2nc(-c3ccccn3)cs2)cc1	n	n	n	n	n
O=C(CCCN1C(=O)c2ccccc2C1=O)Nc1cccc(S(=O)(=O)NC2=NCCC2)c1	n	n	n	n	n
C#CCOCCOCCOCCNc1nc(N2CCN(C(=O)CCCCCCCCCCNC(=O)[C@@H](CCC(=O)O)n3cc(CCCCCN)nn3)CC2)nc(N2CCN(C(=O)CCCCCCCCCCNC(=O)[C@H](CO)n3cc(CCCSC)nn3)CC2)n1	n	n	x	n	n
NCC[C@H](O)C(=O)N[C@@H]1C[C@H](N)[C@@H](O[C@H]2O[C@H](CN)[C@@H](O)[C@H](O)[C@H]2O)[C@H](O)[C@H]1O[C@H]1O[C@H](CO)[C@@H](O)[C@H](N)[C@H]1O	n	x	x	x	x
CCNC(=O)N1CCCC(C(=O)c2ccc(C(F)(F)F)cc2)C1 (stereo not drawn)	n	n	n	n	n
COC(=O)c1ccc(Cn2nnc3c(=O)[nH]c(C4CCCN(S(=O)(=O)c5ccc(C)cc5)C4)nc32)cc1 (stereo not drawn)	n	n	n	x	n
CCc1cc(=O)[nH]c(-n2[nH]c(-c3ccccc3)cc2=O)n1	n	n	n	n	n
SMILES	Dyrk1A ADPGlo	PP1 inh	HIF act	STK33 inh	PP5 inh
Cc1cc(C)c2nc(NNC(=O)c3ccc(S(=O)(=O)N4CC(C)CC(C)C4)cc3)sc2c1 (stereo not drawn)	n	16	n	n	n
COc1ccc(N2CCN(C(=O)c3ccc4c(c3)NC(=O)C(CSCc3c(F)cccc3Cl)N4)CC2)cc1 (stereo not drawn)	x	25	n	n	n
O=C(O)Cc1ccc(N=Cc2c(O)ccc3ccccc23)cc1	n	n	n	50	n
CCn1c(=O)c(C(=O)NNC(=O)Cc2ccccc2)c(O)c2ccccc21	n	n	n	n	n
Cc1cc(-c2ccccc2)n(-c2cc(N/N=C/c3ccccc3O)ncn2)n1	n	16	x	n	n
O=C(NCc1ccco1)c1sc2cc(Cl)ccc2c1Cl	n	n	x	n	n
CN(CC(=O)N(C)CC(=O)Nc1c(Cl)cccc1Cl)Cc1ccccc1F	n	x	x	n	x
CCn1cc(C(=O)O)c(=O)c2cc(F)c(N/N=C/c3ccccc3)cc21	n	16	n	n	n
